Compounds with a hit are over-represented: about 12% of the library has one in this group of screens.
Sfp inh – blocks B. subtilis Sfp PPTase activity | Q9F4F7 | Biochemical Sfp PPTase activity, qHTS | Potency, µM, for the others: largest response in the series, negative = inhibition, usual class: inhibitors | 310,000 compounds, 3.5% hits | AID 1490;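 further: the enzyme is Sfp with the accession as filed and its product quenches rhodamine fluorescence; 0% = enzyme reaction without inhibitor and -100% = no enzyme wells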
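Sfp 15 nM + cpd, 15 min RT; start w/ rhodamine-CoA 5 uM, BHQ-2-YbbR 12.5 uM (final); 50 mM Hepes pH 7.6, 10 mM MgCl2, 0.01% NP-40, 0.01% BSA; read 525/598 nm at 0 and 30 min.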
JMJD2A Tudor inh – blocks the human JMJD2A Tudor domain; AID 504339; AlphaScreen JMJD2A-Tudor / H3K4me3 peptide binding; Potency, µM (highest dose often 114 µM), for the others: at the highest dose activity change, negative = inhibition, usual class: inhibitors; O75164; 390,000 compounds, 4.4% hits; further: on the % scale 0 is the no-effect control and ±100 the full control effect; nearly all actives have a fitted effect of over 50% in size
BAZ2B block – inhibitors of human BAZ2B bromodomain; AlphaScreen BAZ2B-H3K14Ac peptide displacement; Potency, µM (series often up to 114 µM), for the others: top-dose activity change, negative = inhibition, hits mostly inhibitors; 360,000 compounds, 4.4% hits; AID 504333; further: on the % scale 0 is the no-effect control and ±100 the full control effect; nearly all actives have a fitted effect of over 60% in size
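Protein-peptide AlphaScreen: BAZ2B 50 nM, b-H3K14Ac 50 nM, 1x PBS pH 7.4 + 0.01% Tween-20. Preincubation 30 min RT; cpd 30 min RT (top 110 uM); beads 20 min RT, light-protected.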
G9a inh – blocks human histone lysine methyltransferase G9a. 350,000 compounds, 8.8% hits. Q96KQ7. Potency, µM (doses to about 102 µM), for inactives: at the top dose activity, negative = inhibition, usual class: inhibitors. G9a H3K9 monomethylation, AlphaScreen, 2 h. AID 504332; further: on the % scale 0 is the no-effect control and ±100 the full control effect; nearly all actives have a fitted effect of over 75% in size
Target sequence (Q96KQ7 913-1193 limits assumed): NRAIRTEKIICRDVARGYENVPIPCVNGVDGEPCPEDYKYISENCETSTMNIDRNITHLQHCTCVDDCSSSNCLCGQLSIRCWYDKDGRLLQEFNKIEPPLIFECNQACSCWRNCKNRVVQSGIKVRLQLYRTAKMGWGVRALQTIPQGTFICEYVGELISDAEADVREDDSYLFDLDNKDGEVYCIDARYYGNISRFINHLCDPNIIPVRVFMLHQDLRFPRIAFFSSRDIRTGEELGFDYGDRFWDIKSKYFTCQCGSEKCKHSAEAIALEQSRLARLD
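G9a (20 nM) was preincubated 15 min with compound, then reacted 2 h at room temperature with 500 nM biotin-H3K9 peptide and 20 µM SAM. Monomethyl-H3K9 detected by AlphaScreen using anti-H3K9me1 antibody.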
HP1b chromo inh – HP1-beta chromodomain-methylated histone interaction inhibition; 390,000 compounds, 0.56% hits; Potency, µM (highest dose often 114 µM), for inactives: at the highest dose activity change, negative = inhibition, hits mostly inhibitors; AlphaScreen HP1-beta / biotin-H3K9me3 peptide binding; P83916; further: nearly all actives have a fitted effect of over 70% in size
Target sequence (P83916 whole entry, looked up): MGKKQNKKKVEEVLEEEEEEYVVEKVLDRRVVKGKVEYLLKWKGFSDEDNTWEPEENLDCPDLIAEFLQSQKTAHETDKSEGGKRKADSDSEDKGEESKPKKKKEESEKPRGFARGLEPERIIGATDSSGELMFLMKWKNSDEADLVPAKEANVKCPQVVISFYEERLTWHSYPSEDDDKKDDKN
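Compound inhibition of the preformed complex between 50 nM HP1-beta and 50 nM biotinylated H3K9me3 peptide was read by AlphaScreen. Buffer was PBS pH 7.4 with 0.01% Tween-20. Incubations ran 30 min at room temperature, with 10 ug/mL donor/acceptor beads.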
* marks the source's active call; other numbers are inactive results; ? = inconclusive; · = no result given; [ ] = dose if it differs, or a comment. The call rests on the fitted dose curve; in most records, active means well fitted curve in the direction sought with a large enough effect; inconclusive means small, poorly fitted or top-dose-only effect, or another doubt; inactive means no such curve, though single readings can be large; an effect the other way counts as inactive or inconclusive. Potency means the concentration at half of the fitted maximal effect.

SMILES	Sfp inh	JMJD2A Tudor inh	BAZ2B block	G9a inh	HP1b chromo inh
O=C(O)c1cccc(NC(=O)c2ccc3c(c2)C(=O)N(c2cccc([N+](=O)[O-])c2)C3=O)c1	8%	-13%	-17%	-21%	28%
O=C(Nc1nnc(-c2cc(Cl)ccc2Cl)o1)c1ccco1	·	-13%	9%	-8%[2.33 µM]	61%
COC(=O)c1cc(C(=O)OCC(=O)N2c3ccccc3NC(=O)C2(C)C)cc([N+](=O)[O-])c1	2%	?	?	-21%	-9%
COc1ccc([N+](=O)[O-])cc1C(=O)C(=O)c1ccccc1	-2%	-29%	-6%	·	18%
CC(C)C[C@@H](CNCC(=O)[C@H](Cc1ccccc1)NC(=O)c1[nH]cnc1C(=O)N[C@@H](C)CN)NC(=O)c1nc[nH]c1C(=O)N[C@@H](C)C(=O)O	·	79µM*	·	·	55%
c1ccc(-c2nnc(-c3ccccc3)nn2)cc1	4%	?	?	?	-18%
COC(=O)Cn1cc(/C=C/c2cc[n+](C)cc2)c2ccccc21	7%	?	45µM*	45µM*	11%
Cc1nnc(NC(=O)c2ccncc2)s1	11%	11%	-1%	5%[59 µM]	19%
c1ccc(-c2nc3cc4ccccc4cc3[nH]2)nc1	-5%	-21%	5%	30%	51%
Cn1c(=O)n(C)c2cc(NS(=O)(=O)c3ccccc3)c(NCc3ccccc3)cc21	·	?	50µM*	11µM*	?
O=C(/C(=N/N=C/c1ccc(O)c(O)c1O)c1ccccc1)c1ccccc1	-96%	35µM*	32µM*	1.1µM*	?
COc1ccc2c3c(c(=O)oc2c1)C1O[C@](c2ccsc2)(Cc2ccccc21)O3	-5%	·	?	·	·
O=C(COC(=O)c1cnccn1)Nc1ncc(Cl)cc1Cl	·	?	50µM*	28µM*	-15%
Cc1cccc(-c2n[nH]c(=S)n2/N=C/c2ccco2)c1	-25%	7.9µM*	-26%	·	7%
C=CCn1c(-c2cc(-c3ccccc3)sc2N)n[nH]c1=S	79µM*	-28%	-13%	·	26%
Cc1coc(C)c1C(=O)CC1(O)C(=O)N(Cc2ccccc2)c2ccccc21 (stereo not given)	?	89µM*	?	-39%[59 µM]	?
COc1cc2c(cc1OC)C(COc1ccc(C(C)C)cc1)NCC2 (stereo not given)	-6%	-3%	?	12%[0.0925 µM]	14%
CCNc1nc(NCC)n2c(SCC(=O)Nc3ccc(CC)cc3)nnc2n1	·	?	-33%	2.5µM*	?
Cc1cccnc1NCc1ccc(O)c2ncccc12	16%	22µM*	13µM*	1.8µM*	-15%
CC(=O)Oc1cc2oc(=O)cc(C)c2cc1OC(C)=O	79µM*	-34%	50µM*	0.5µM*	26%
N#Cc1nc(Nc2cc(F)cc(F)c2)c2ncn(CCCO)c2n1	·	-7%	·	·	·
COc1ccc(N2C(=O)CC(NC3CC3)C2=O)cc1 (stereo not given)	-7%	-2%	6%	13%[12.7 µM]	44%

From PubChem
